Records with an inconclusive call do not appear. Active and inactive are the calls of the source. The calls were made as follows, unless noted: active = hit-call score of the fitted dose curve at least 0.9, where 1 is the maximum; inconclusive = response in the unintended direction; inactive = score below 0.9.
How the values were obtained:
[1] = Tanguay_ZF_120hpf_CIRC_legacy: (Legacy) Oregon State University Tanguay Lab 120 Hour Post-fertilization zebrafish Assay for Circulatory Malformation (AID 2283651)
Summary of the method: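 Dechorionated wild-type 5D zebrafish embryos, one per well, statically exposed from 6 to 120 hpf at 28C with 0.64% DMSO; circulatory malformation scored present/absent by brightfield microscopy at 120 hpf, dead embryos excluded.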

[2] = Tanguay_ZF_120hpf_SWIM_legacy: (Legacy) Oregon State University Tanguay Lab 120 Hour Post-fertilization zebrafish Assay for Swim Bladder Malformation (AID 2283654);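 also: swim bladder malformation in each larva scored yes or no under brightfield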
Summary of the method: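 Embryos lacking chorions were exposed individually and statically to test chemical from 6 to 120 hpf at 28C, with 0.64% DMSO as vehicle. At 120 hpf, swim bladder malformation was recorded as present or absent by brightfield microscopy.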

[3] = Tanguay_ZF_120hpf_TRUN_legacy: (Legacy) Oregon State University Tanguay Lab 120 Hour Post-fertilization zebrafish Assay for Truncated Body (AID 2283655)
Summary of the method: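 5D wild-type larvae; pronase dechorionation; static exposure 6→120 hpf, 28C; DMSO 0.64% final; 5uM trimethyltin chloride positive control. Readout: presence/absence of truncated body, analyzed relative to DMSO.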

[4] = Tanguay_ZF_120hpf_NC_legacy: (Legacy) Oregon State University Tanguay Lab 120 Hour Post-fertilization zebrafish Assay for Notochord and Tail Malformation (AID 2283656)
Summary of the method: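 Dechorionated Tropical 5D wild-type zebrafish embryos, one per well from 6 hpf, statically exposed to 120 hpf at 28C in 0.64% DMSO final. Notochord distortion scored present/absent by brightfield; dead embryos excluded.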

[5] = system: Thyroperoxidase (TPO), gene 54314; assay: CCTE_Simmons_AUR_rTPO: CCTE's Amplex UltraRed Assay for Thyroperoxidase (TPO) Inhibition, Simmons Lab (AID 2283662);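 as to AC50: potency for loss of signal meaning inhibition of peroxidase activity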
Summary of the method: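 Endpoint is decreased Amplex UltraRed fluorescence after a 30-min, 37C reaction of rat thyroid microsomes with 300 uM H2O2. Eight test concentrations (5 nM–87.5 uM final) in 0.5% DMSO, three biological replicates each.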

[6] = CCTE_Simmons_CellTiterGLO_HEK293T: Viability Assessment in CCTE's Assays for Thyroperoxidase (TPO) Inhibition, Simmons Lab (AID 2283665);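 as to AC50: cells exposed to compound for 24 h before readout; actives reduce ATP signal below DMSO vehicle meaning cytotoxicity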
Summary of the method: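 HEK293T cells in DMEM with 1% FBS, dosed 24 h at 37C with 8 concentrations, 5 nM–87.5 uM final, 0.5% DMSO. ATP measured by CellTiter Glo luminescence; loss of signal vs DMSO, three biological replicates.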

[7] = read-out: solute carrier (SLC22A6), SLC22A6 (gene 9356); assay: LTEA_HepaRG_SLC22A6: Life Technologies and Expression Analysis (LTEA) Assay for solute carrier (SLC22A6) using HepaRG (AID 2283653; active = hit-call score of the fitted dose curve at least 0.9, where 1 is the maximum; inactive = score below 0.9); settings: mRNA level, 48 h; actives raise or lower the signal
Summary of the method: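 This endpoint tracks SLC22A6 mRNA induction or suppression in human HepaRG cultures after 48 h dosing, concentrations reaching 100 uM. Values derive from bidirectional fitting against DMSO controls.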

[8] = read-out: solute carrier (SLC10A1), SLC10A1 (gene 6554); assay: LTEA_HepaRG_SLC10A1: Life Technologies and Expression Analysis (LTEA) Assay for solute carrier (SLC10A1) using HepaRG (AID 2283657; active = hit-call score of the fitted dose curve at least 0.9, where 1 is the maximum; inactive = score below 0.9); settings: mRNA level, 48 h; actives raise or lower the signal
Summary of the method: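 Transcript levels were measured by qRT-PCR after human HepaRG cells received test chemical for 48 hours, up to 100 uM in half-log dilutions. Values come from bidirectional concentration-response fitting relative to 0.5% DMSO vehicle.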

[9] = read-out: matrix metalloproteinase-1 (MMP1), MMP1 (gene 4312); assay: LTEA_HepaRG_MMP1: Life Technologies and Expression Analysis (LTEA) Assay for matrix metalloproteinase-1 (MMP1) using HepaRG (AID 2283658; active = hit-call score of the fitted dose curve at least 0.9, where 1 is the maximum; inactive = score below 0.9); settings: mRNA level, 48 h; actives raise or lower the signal
Summary of the method: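 Bidirectional concentration-response fitting relative to 0.5% DMSO gives the endpoint, derived from MMP1 mRNA levels (qRT-PCR) in human HepaRG cells treated 48 h with chemicals up to 100 uM.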

Measured: AC50

ClCCOCCCl
inactive: [1] | [2] | [3] | [4]

CCC(C)c1ccc(O)cc1 (stereo not drawn)
active: [5] 2.88 µM | [6] 43.8 µM
inactive: [1] | [2] | [3] | [4]

CCCCCCCCOC(=O)c1ccc(C(=O)OCCCCCCCC)c(C(=O)OCCCCCCCC)c1
inactive: [1] | [2] | [3] | [4]

O=C(Oc1ccc(Br)cc1)N1CCN2CCC1CC2
inactive: [1] | [2] | [3] | [4]

CCCCC(CC)COC(=O)c1ccc(C(=O)OCC(CC)CCCC)c(C(=O)OCC(CC)CCCC)c1 (stereo not drawn)
active: [5] 12.7 µM
inactive: [1] | [2] | [3] | [4] | [6]

CCCSC(=O)N(CCC)CCC
inactive: [1] | [2] | [3] | [4]

CS(=O)(=O)NC(=O)c1cc(Oc2ccc(C(F)(F)F)cc2Cl)ccc1[N+](=O)[O-]
inactive: [1] | [2] | [3] | [4]

CCOC(=O)[C@]1(c2ccccc2)Oc2ccccc2[C@@H]1N
active: [5] 12.6 µM | [6] 36.6 µM
inactive: [1] | [2] | [3] | [4]

Oc1ccc2ccc3cccc4ccc1c2c34
active: [2] 48.3 µM | [3] 46.5 µM | [4] 11 µM | [5] 10.9 µM | [6] 10.8 µM
inactive: [1]

COC(=O)c1ccccc1N
not listed: [7] | [8] | [9]
inactive: all other assays above

CN(C)c1ccc(C(=O)c2ccc(N(C)C)cc2)cc1
active: [1] 9.77 µM | [2] 30.1 µM | [5] 8.94 µM | [6] 43.8 µM
inactive: [3] | [4]

[As]#[In]
inactive: [1] | [2] | [3] | [4]

CN(C)c1ccccc1
active: [5] 22.7 µM
inactive: [1] | [2] | [3] | [4]

O=[N+]([O-])C(Br)(CO)CO
inactive: [7] | [8] | [9]

— PubChem BioAssay (EPA / NIEHS)
